Experimental data as given in PubChem BioAssay AID1159580 (chemical genetic matrix, 2015).
Values joined by “and” are separate entries in the source; they are usually repeats but may differ in a detail not shown here. Equal values may be shown once. In all, about 5,500 compounds went through this assay and about 2,000 (36%) were called active. About 18% were inconclusive and are not listed. No stated cut-off is given here; in the data, active means normalized growth mostly below about 0.91 (no sharp cut-off); inconclusive means no clear call, values can overlap the other calls; inactive means mostly above about 0.92. This is one part of the list. Where a structure was tested more than once in an assay, its records may differ in their call.

Assay: chemical genetic growth profiling, strain panel (AID 1159580);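 further: tested at 20 µM; growth read once vehicle control cultures reached saturation at 30 °C; 1 = growth at the plate median or of vehicle wells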
Conditions: S. cerevisiae deletion strains, growth OD
[1] = locus YBR021W, strain FUR4, stronger effect = lower value
[2] = locus YBR229C, strain ROT2, stronger effect = lower value
[3] = locus YCL029C, strain bik1, stronger effect = lower value
[4] = locus YDL035C, strain GPR1, stronger effect = lower value
[5] = locus YDL074C, strain BRE1, stronger effect = lower value
[6] = locus YDL101C, strain DUN1, stronger effect = lower value
[7] = locus YDL185W, strain tfp1, stronger effect = lower value
[8] = locus YDL192W, strain arf1, stronger effect = lower value
[9] = locus YDR101C, strain arx1, stronger effect = lower value
[10] = locus YDR162C, strain NBP2, stronger effect = lower value
[11] = locus YDR318W, strain mcm21, stronger effect = lower value
[12] = locus YDR388W, stronger effect = lower value
[13] = locus YDR502C, strain sam2, stronger effect = lower value
[14] = locus YEL061C, strain CIN8, stronger effect = lower value
[15] = locus YER110C, stronger effect = lower value
[16] = locus YER155C, strain BEM2, stronger effect = lower value
[17] = locus YER167W, strain BCK2, stronger effect = lower value
[18] = locus YGL078C, strain dbp3, stronger effect = lower value
[19] = locus YGL086W, strain mad1, stronger effect = lower value
[20] = locus YGL248W, strain PDE1, stronger effect = lower value
[21] = locus YGR078C, strain PAC10, stronger effect = lower value
[22] = locus YGR135W, strain pre9, stronger effect = lower value
[23] = locus YGR252W, strain gcn5, stronger effect = lower value
[24] = locus YHR030C, strain SLT2, stronger effect = lower value
[25] = locus YHR079C, strain IRE1 (second series), stronger effect = lower value
[26] = locus YHR094C, strain hxt1, stronger effect = lower value
[27] = locus YHR129C, strain ARP1, stronger effect = lower value
[28] = locus YHR200W, strain rpn10, stronger effect = lower value
[29] = locus YIL066C, strain RNR3, stronger effect = lower value
[30] = locus YIL073C, strain SPO22, stronger effect = lower value
[31] = locus YIL125W, strain kgd1, stronger effect = lower value
[32] = locus YIR030C, strain dcg1, stronger effect = lower value
[33] = locus YJL095W, strain BCK1, stronger effect = lower value
[34] = locus YJL134W, strain LCB3, stronger effect = lower value
[35] = locus YJL168C, strain set2, stronger effect = lower value
[36] = locus YJL187C, strain SWE1 (second series), stronger effect = lower value
[37] = locus YJR043C, strain POL32, stronger effect = lower value
[38] = locus YKL009W, strain mrt4, stronger effect = lower value
[39] = locus YKL068W, stronger effect = lower value
[40] = locus YKL085W, strain MDH1 (second series), stronger effect = lower value
[41] = locus YKL085W, strain MDH1, stronger effect = lower value
[42] = locus YKL190W, strain CNB1, stronger effect = lower value
[43] = locus YKR001C, strain vps1, stronger effect = lower value
[44] = locus YLR039C, strain RIC1, stronger effect = lower value
[45] = locus YLR058C, strain SHM2, stronger effect = lower value
[46] = locus YLR102C, strain apc9, stronger effect = lower value
[47] = locus YLR262C, strain YPT6, stronger effect = lower value
[48] = locus YLR268W, strain sec22, stronger effect = lower value
[49] = locus YLR330W, strain CHS5, stronger effect = lower value
[50] = locus YLR342W, strain FKS1 (second series), stronger effect = lower value
[51] = locus YLR371W, strain rom2, stronger effect = lower value
[52] = locus YLR418C, strain cdc73, stronger effect = lower value
[53] = locus YML016C, strain PPZ1, stronger effect = lower value
[54] = locus YML032C, strain rad52, stronger effect = lower value
[55] = locus YML124C, strain tub3, stronger effect = lower value
[56] = locus YMR078C, strain ctf18, stronger effect = lower value
[57] = locus YMR223W, strain ubp8, stronger effect = lower value
[58] = locus YMR263W, strain SAP30, stronger effect = lower value
[59] = locus YMR307W, strain GAS1, stronger effect = lower value
[60] = locus YNL067W, strain RPL9B, stronger effect = lower value
[61] = locus YNL233W, strain BNI4, stronger effect = lower value
[62] = locus YNL250W, strain rad50, stronger effect = lower value
[63] = locus YNL271C, strain bni1, stronger effect = lower value
[64] = locus YNL298W, strain CLA4, stronger effect = lower value
[65] = locus YNL307C, strain MCK1, stronger effect = lower value
[66] = locus YNR052C, strain pop2, stronger effect = lower value
[67] = locus YOL006C, strain TOP1, stronger effect = lower value
[68] = locus YOL147C, strain pex11, stronger effect = lower value
[69] = locus YOR061W, strain CKA2, stronger effect = lower value
[70] = locus YOR069W, strain VPS5, stronger effect = lower value
[71] = locus YOR136W, strain idh2, stronger effect = lower value
[72] = locus YOR144C, strain elg1, stronger effect = lower value
[73] = locus YOR184W, strain ser1, stronger effect = lower value
[74] = locus YOR316C, strain cot1, stronger effect = lower value
[75] = locus YPL055C, strain LGE1, stronger effect = lower value
[76] = locus YPR119W, strain clb2, stronger effect = lower value
[77] = locus YPR141C, strain kar3, stronger effect = lower value
[78] = locus YPR163C, strain tif3, stronger effect = lower value
[79] = locus YPR167C, strain met16, stronger effect = lower value
[80] = strain wtn01, stronger effect = lower value

Measured: normalized growth

COc1ccccc1-c1coc2cc(O)ccc2c1=O
inactive: [1] 0.987 | [2] 1.01 | [3] 1 | [4] 0.983 | [5] 1.02 | [6] 0.995 | locus YDL134C, strain PPH21, stronger effect = lower value 0.963 | [7] 0.999 | [8] 1 | [9] 0.996 | [10] 0.986 | [11] 1.01 | [12] 1.03 | [13] 1.02 | [14] 1.02 | [15] 1.02 | [16] 1.02 | [17] 1.03 | [18] 1 | [19] 1.01 | [20] 1.01 | [21] 0.995 | [22] 0.999 | [23] 0.88 | [24] 1.02 | [25] 1.02 | [26] 1.02 | [27] 1.03 | [28] 1.03 | [29] 1.01 | [30] 1.05 | [31] 1.02 | [32] 1.01 | [33] 1.04 | [34] 1.02 | [35] 1.02 | [36] 0.998 | [37] 0.971 | [38] 0.993 | [39] 1 | [40] 1 | [41] 1 | [42] 1.02 | [43] 0.979 | [44] 1.03 | [45] 1.01 | [46] 1.01 | [47] 0.991 | [48] 0.997 | [49] 1.03 | [50] 0.992 | [51] 1.02 | [52] 0.969 | [53] 1.04 | [54] 1.02 | [55] 1.01 | [56] 1.01 | [57] 0.999 | [58] 1 | [59] 0.909 | [60] 0.987 | [61] 1.02 | [62] 1.02 | [63] 1.02 | [64] 1 | [65] 1.02 | [66] 1.01 | [67] 1.08 | locus YOL012C, strain htz1 1.12 | [68] 1.01 | [69] 1.01 | [70] 1.02 | [71] 1.03 | [72] 0.999 | [73] 0.981 | [74] 1.03 | [75] 1 | locus YPL241C, strain CIN2, stronger effect = lower value 0.996 | [76] 1 | [77] 1.01 | [78] 1.02 | [79] 1.01 | [80] 0.986

COc1ccc(-c2coc3cc(OC)ccc3c2=O)cc1
0.973 (inactive) and 0.882 (active): [24]
inactive: locus YAL013W, strain DEP1, stronger effect = lower value 0.933 | [1] 1.02 | [3] 0.929 | [4] 0.905 | [5] 0.839 | [9] 0.92 | locus YDR150W, strain NUM1, stronger effect = lower value 0.94 | [15] 0.907 | [16] 1.01 | [17] 0.906 | [18] 0.936 | [23] 0.851 | locus YHR079C, strain IRE1, stronger effect = lower value 0.976 | [26] 0.949 | [30] 0.783 | [31] 0.941 | [32] 0.931 | [34] 0.941 | [35] 0.936 | [36] 0.891 | [37] 0.885 | locus YJR066W, strain TOR1, stronger effect = lower value 0.9 | locus YJR075W, strain HOC1, stronger effect = lower value 0.913 | [38] 0.92 | [42] 0.933 | [45] 0.906 | [46] 0.941 | locus YLR113W, strain HOG1, stronger effect = lower value 0.984 | [48] 0.919 | [51] 0.933 | [53] 0.922 | [54] 0.942 | [56] 0.929 | [57] 0.911 | [58] 0.898 | [59] 0.658 | [60] 0.886 | locus YNL183C, strain NPR1, stronger effect = lower value 0.921 | [61] 0.888 | [62] 0.943 | locus YNL322C, strain KRE1, stronger effect = lower value 0.936 | [66] 0.928 | [67] 0.589 | locus YOL012C, strain htz1 0.966 | [69] 0.899 | [70] 0.937 | [71] 0.971 | [72] 0.937 | locus YOR231W, strain MKK1, stronger effect = lower value 0.982 | [74] 0.928 | [75] 0.836 | locus YPL256C, strain CLN2, stronger effect = lower value 0.968 | [76] 0.947 | [77] 0.921 | [79] 0.943 | [80] 0.91
active: [2] 0.908 | [6] 0.891 | [7] 0.896 | [8] 0.898 | [10] 0.607 | [11] 0.912 | [12] 0.92 | [13] 0.907 | [14] 0.917 | [19] 0.906 | [20] 0.876 | [21] 0.811 | [22] 0.89 | [25] 0.922 | [27] 0.915 | [28] 0.906 | [29] 0.807 | [39] 0.93 | [40] 0.928 | [41] 0.928 | [43] 0.644 | [44] 0.48 | [47] 0.468 | [49] 0.874 | [50] 0.763 | [52] 0.736 | [55] 0.925 | [63] 0.918 | [64] 0.906 | [65] 0.543 | [68] 0.922 | [73] 0.783 | [78] 0.772
0.983 (inactive) and 0.669 (active): [33]
